Only some compounds are listed: those with a hit (about 0.46% of all), similar ones and a draw of the others.
Mito fusion act: mitochondrial division inhibition or fusion activation; S. cerevisiae fusion-defective mutant growth rescue, CellTiterGlo 48 h; 0.23% of 320,000 active; Potency, µM (titrated, usually from 46.1 µM), inactives show top-dose growth rescue (activation), actives largely listed as activators; AID 485298; also: % of control where 0% means no effect; nearly all actives have a fitted effect of over 45% in size
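Yeast fusion mutant, YPEG (non-fermentable carbon), compound, 48 h at 37C non-permissive; CellTiterGlo added, 10 min RT, luminescence read. Rescued growth = division inhibition.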
GALK inhibitor: blocks human galactokinase activity; 0.007% of 270,000 active; P51570; Potency, µM (series often up to 57.5 µM), without a hit: at the top dose activity change, negative = inhibition, usual class: inhibitors; Purified GALK, Kinase-Glo residual ATP luminescence; also: % is scaled to controls: 0 for no effect and ±100 for the full control effect
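Kinase-Glo Plus luminescence measured ATP left after a 1 h room-temperature reaction. The reaction used 5 nM GALK, 100 uM galactose and 35 uM ATP at pH 8.0 (20 mM HEPES, 5 mM MgCl2, 60 mM NaCl, 1 mM DTT, 0.01% BSA).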
PTAP TSG101 blk: blocks PTAP/TSG101 interaction to inhibit HIV-1 budding | Potency, µM (doses to about 115 µM), for the others: top-dose activity change, negative = inhibition, hits mostly inhibitors | Fluorescence polarization, FITC-PTAP peptide / Tsg101 binding | AID 493005 | 340,000 tested, under 10 active; active = well fitted inhibition curve with a large enough effect in the main read-out, with a control signal flat, not every such curve was filed as active; inconclusive = small, poorly fitted or top-dose-only effect, or effect the other way, or a change in a side signal; inactive = no such curve, though single readings can be large or run the other way; also: % of control where 0% means no effect
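Compounds were pin-transferred onto Tsg101 binding domain (10 uM final) in HEPES pH 7.5 buffer, then FITC-PTAP peptide was added at 50 nM final. After 20 min at RT, polarization reported peptide displacement across a qHTS concentration series.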
a7 integrin act: activates integrin-mediated alleviation for muscular dystrophy; alpha7betagal myoblasts, beta-gal FDG fluorescence, 48 h; 0.064% of 350,000 active; AID 624291; Potency, µM (top dose mostly 38.3 µM), without a hit: at the top dose activation, usual class: activators;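 also: 100% = response of the positive control SU9516; nearly all actives have a fitted effect of over 60% in size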
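alpha7betagal+/- myoblasts (passage 13, 250/well) treated 48 h at 37C with compounds at 1:260 dilution of DMSO stock. Lysed, then beta-galactosidase activity read as FDG fluorescence (ex 480/em 540) after 30 min, with pre-read for autofluorescence.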
ASM inhibitor: inhibitors of human secretory acid sphingomyelinase; AID 504937; placental ASM, HMU-PC fluorogenic substrate, 60 min; Potency, µM (series often up to 57.5 µM), inactives show at the highest dose activity change, negative = inhibition, usual class: inhibitors; P17405; 0.006% of 340,000 active
Target sequence (P17405 47-631 limits assumed): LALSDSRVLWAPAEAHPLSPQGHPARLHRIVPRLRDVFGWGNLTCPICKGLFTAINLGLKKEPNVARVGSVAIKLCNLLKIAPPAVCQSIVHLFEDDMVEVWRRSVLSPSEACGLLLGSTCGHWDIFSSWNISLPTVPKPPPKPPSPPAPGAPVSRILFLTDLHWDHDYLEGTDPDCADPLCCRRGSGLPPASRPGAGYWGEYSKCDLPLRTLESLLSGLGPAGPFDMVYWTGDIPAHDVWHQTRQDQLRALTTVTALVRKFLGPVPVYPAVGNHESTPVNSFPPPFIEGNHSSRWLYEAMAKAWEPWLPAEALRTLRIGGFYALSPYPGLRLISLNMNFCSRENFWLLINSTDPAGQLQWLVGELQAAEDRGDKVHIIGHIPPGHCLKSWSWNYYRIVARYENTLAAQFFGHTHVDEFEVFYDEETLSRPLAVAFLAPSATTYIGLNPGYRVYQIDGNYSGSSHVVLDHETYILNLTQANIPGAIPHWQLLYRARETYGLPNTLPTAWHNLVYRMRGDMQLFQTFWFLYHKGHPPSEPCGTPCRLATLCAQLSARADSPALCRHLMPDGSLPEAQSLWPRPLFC
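Human placenta-derived ASM enzyme was preincubated with compound for 10 minutes at room temperature, then given fluorogenic substrate HMU-PC0 (9 uM final) for 60 minutes at 37 °C; a pH 10 stop preceded fluorescence reading at Ex 386/Em 447 nm.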
A-T KAP1 phos: candidate therapy for ataxia-telangiectasia; F2112 A-T fibroblasts, KAP-1 phosphorylation AlphaLISA; neocarzinostatin DNA damage 30 min before lysis; Potency, µM (doses to about 57.5 µM), inactives show at the highest dose activation, most hits filed as activators; 0.19% of 320,000 active; also: % of control where 0% means no effect; nearly all actives have a fitted effect of over 45% in size
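ATM-like activity read as KAP-1 phosphorylation via AlphaLISA donor/acceptor antibody pairs after lysis and 6 hr at 25C. Cells were ATM-null patient fibroblasts (F2112, hTERT), dosed 60 min, then exposed to the DSB inducer NCS for 30 min.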
Numbers without * were called inactive; i = inactive; ? = inconclusive; . = no result given; ! = repeats disagree. Unless noted, calls follow the shape of the dose curve; as a rule, active = well fitted curve in the direction sought with a large enough effect; inconclusive = small, poorly fitted or top-dose-only effect, or another doubt; inactive = no such curve, though single readings can be large; an effect the other way counts as inactive or inconclusive. Potency is read from the fitted curve at half-maximal effect.

SMILES | Mito fusion act | GALK inhibitor | PTAP TSG101 blk | a7 integrin act | ASM inhibitor | A-T KAP1 phos
Clc1ccc(COC(Cn2ccnc2)c2ccc(Cl)cc2Cl)cc1 (stereo not drawn) | 3.16µM* | 3.1% | 2.0% | . | -5.6% | -5.0%
CCN1CCN(CC(c2ccccc2)c2ccccc2)CC1 | -1.9% | -3.7% | -1.0% | -14.2% | -0.4% | -5.6%
O=C(c1ccccc1)C(CN1CCCC1)c1ccccc1 (stereo not drawn) | -12.9% | 2.3% | -4.4% | -52.4% | -0.1% | 25.1µM*
Cc1cccc(NC(=O)Cn2cc(C(=O)C3CC3)c3ccccc32)c1C | 2.9% | -0.5% | -2.5% | -59.1% | -3.6% | 2.3%
COc1ccccc1OC(=O)Oc1ccccc1OC | . | . | -8.6% | -38.1% | 2.5% | .
CC1(C)CC(N(CCc2ccccc2)Cc2ccccc2)CCO1 (stereo not drawn) | 6.1% | -1.5% | -0.8% | -33.5% | 0.9% | 25.1µM*
Cc1ccc(C(C#N)=Cc2ccc3c(c2)OCO3)cc1 | . | . | . | -45.5% | . | .
CN1CCN(c2ccc([N+](=O)[O-])c3no[n+]([O-])c23)CC1 | -57.5% | 0.4% | ? | -78.2% | -1.0% | 15.8µM*
CC(=O)N1CCN(c2ccc(OC[C@H]3CO[C@](Cn4ccnc4)(c4ccc(Cl)cc4Cl)O3)cc2)CC1 | 0.411µM*! | -3.8% | -1.3% | . | 1.5% | -7.5%
COCCNC(=O)c1c(N)n(CCC(C)C)c2nc3ccccc3nc12 | -11.7% | 0.0% | -4.4% | -16.6% | i | .
C[C@H](CO)N1C[C@H](C)[C@H](CN(C)S(=O)(=O)c2ccc(Cl)cc2)OCc2ccccc2-c2c(n(C)c3ccccc23)C1=O | . | . | . | -61.0% | . | .
O=c1c2ccccc2[se]n1-c1ccccc1 | 0.461µM* | 0.7% | 0.2% | . | -3.8% | -4.0%
CC12CCC3C(CC=C4CC(O)CCC43C)C1C/C(=C\N1CCCC1)C2=O (stereo not drawn) | -2.3% | -1.2% | . | . | . | -6.0%
CNP(=O)(Oc1ccccc1)OC12CC3CC(CC(C3)C1)C2 (stereo not drawn) | 0.6% | 4.7% | -2.4% | 10µM* | 4.8% | 0.1%
Nc1ccc(C2(c3ccc(N)cc3)c3ccccc3-c3ccccc32)cc1 | 25.1µM* | . | -0.1% | -18.2% | -16.5% | -12.9%
CCn1cc(C(=O)O)c(=O)c2ccc(C)nc21 | 5.8µM*! | -1.4% | -5.8% | . | -4.3% | 9.1%
OC[C@H]1OC(O)C[C@@H](O)[C@@H]1O (stereo partly drawn) | -37.5% | . | -0.4% | . | 10.7% | -2.6%
C=C(C)[C@H]1Cc2c(ccc3c2O[C@@H]2COc4cc(OC)c(OC)cc4[C@@H]2C3=O)O1 | 18.4µM* | . | . | . | . | .
N#C/C(=C/c1ccc(O)c(O)c1)C(N)=S | 20.6µM* | . | . | . | . | .
O=C(Cn1c(=O)oc2ccccc21)N1CCCC1 | ? | 0.0% | -3.2% | -36.2% | 3.6% | 29.4%
CCN1C[C@@]2(COC)C3[C@@H](OC)C4[C@@H]1C3([C@@H]1C[C@]3(O)[C@H](OC(=O)c5ccccc5)[C@@H]1[C@]4(OC(C)=O)[C@@H](O)[C@@H]3OC)[C@H](OC)C[C@H]2O | 6.8% | . | . | . | . | .
Cc1cc(=O)oc2c(C)c(OC3CCCCC3=O)ccc12 (stereo not drawn) | 3.1% | -1.7% | -3.0% | -4.3% | 58.7% | -1.8%
CCn1cc(C(=O)NCc2ccccc2)c2ccccc21 | -15.5% | -2.0% | -4.2% | -4.0% | -2.3% | 2.7%
O=[N+]([O-])c1ccc(N(CCO)CCO)c2c1no[n+]2[O-] | . | . | . | -63.3% | . | .
CC(C)CCn1c(N)c(C(=O)NCc2cccs2)c2nc3ccccc3nc21 | -0.4% | -1.4% | -1.9% | -0.1% | i | 28.2µM*
Cc1nn(C)c(C)c1/C=C1/CC2C3CC=C4CC(O)CCC4(C)C3CCC2(C)C1=O (stereo not drawn) | 15.8µM* | -4.6% | -7.3% | -37.8% | -9.5% | -1.9%
Cc1cc(O)c2c(c1)C(=O)c1cc(O)cc(O)c1C2=O | 2.59µM* | . | 0.1% | . | -17.0% | .

Screens (PubChem)
